Inconclusive results are not listed. The source made the active and inactive calls. Unless noted, calls follow the shape of the dose curve; as a rule, active = well fitted cell-killing curve with a large enough effect; inconclusive = small, poorly fitted or top-dose-only effect; inactive = flat fitted curve, though single readings scatter.
Columns and labels:
[1] = Cell Viability - LYMP2-025 (AID 976);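 also: series mostly up to about 92 µM; plate controls were DMSO only for no effect and tetraoctylammonium bromide control for full effect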
Outline: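 Human lymphoblastoid LYMP2-025 cells, 2500/well, exposed 24 h at 37 C in complete medium in 1536-well qHTS. Viability as cellular ATP by CellTiter-Glo luminescence; AC50 from Hill fits of concentration-response data.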

[2] = Cell Viability - LYMP2-002 (AID 977);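 also: series mostly up to about 92 µM; plate controls were DMSO only for no effect and 92 µM tetraoctylammonium bromide for full effect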
Outline: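 Luminescent ATP readout (CellTiter-Glo, 30 min room temperature) after 24 h compound exposure at 37 C of a human lymphoblastoid line, 2500 cells/well. AC50 values derived by standard Hill fitting of qHTS concentration-response data.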

[3] = Cell Viability - LYMP2-006 (AID 978); also: series mostly up to about 92 µM; % is scaled to controls: 0 for no effect and ±100 for the full control effect; nearly all actives have a fitted effect of over 60% in size
Outline: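 In this cytotoxicity screen, the human lymphoblastoid line grew in complete medium with test compounds for 24 hr at 37 C. Cellular ATP served as the viability signal.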

[4] = Cell Viability - LYMP2-007 (AID 979);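 also: cells exposed to compound for 24 h before reading; 0% = DMSO only and the negative end = 92 µM tetraoctylammonium bromide; nearly all actives have a fitted effect of over 60% in size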
Outline: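 Human lymphoblastoid LYMP2-007 cells (2500/well) preincubated 5 h at 37 C, then treated 24 h at 37 C in complete medium. Viability by CellTiter-Glo ATP luminescence after 30 min at room temperature; AC50 from Hill fits.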

[5] = Cell Viability - LYMP2-008 (AID 980); also: % is scaled to controls: 0 for no effect and ±100 for the full control effect; nearly all actives have a fitted effect of over 60% in size
Outline: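 LYMP2-008 lymphoblastoid cells (2500/well) plated 5 h, then treated 24 h at 37 C in complete medium. Viability read as intracellular ATP by CellTiter-Glo luminescence after 30 min at room temperature; AC50 from Hill fits.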

[6] = Cell Viability - LYMP2-010 (AID 981); also: % is scaled to controls: 0 for no effect and ±100 for the full control effect; nearly all actives have a fitted effect of over 55% in size
Outline: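 Human lymphoblastoid LYMP2-010 cells (2500/well) treated 24 h at 37 C in complete medium; viability read as intracellular ATP by CellTiter-Glo luminescence. AC50 from Hill fits of concentration-response data; tetraoctylammonium bromide positive control.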

[7] = Cell Viability - LYMP2-012 (AID 982);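 also: cellular ATP by luciferase luminescence where a drop means cytotoxicity; cells exposed to compound for one day before reading; 0% = DMSO only and full loss = 92 µM tetraoctylammonium bromide; nearly all actives have a fitted effect of over 55% in size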
[8] = Cell Viability - LYMP2-014 (AID 983);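 also: series mostly up to about 92 µM; plate controls were DMSO only for no effect and 92 µM tetraoctylammonium bromide for full effect; nearly all actives have a fitted effect of over 50% in size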
Outline: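 LYMP2-014 human lymphoblastoid cells, 2500/well, treated 24 h at 37 C in complete medium; viability by CellTiter-Glo ATP luminescence after 30 min at room temperature. AC50 from Hill fits of qHTS concentration-response; tetraoctylammonium bromide positive control.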

[9] = Cell Viability - LYMP2-016 (AID 984); also: % is scaled to controls: 0 for no effect and ±100 for the full control effect; nearly all actives have a fitted effect of over 55% in size
Outline: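 Concentration-dependent ATP depletion measured in LYMP2-016 lymphoblastoid cells, 24 h, 37 C; luciferase-based luminescent detection; Hill-equation AC50.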

[10] = Cell Viability - LYMP2-018 (AID 985);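 also: compound exposure lasted 24 hr at 37 °C; plate controls were DMSO only for no effect and tetraoctylammonium bromide at 92 µM for full effect; nearly all actives have a fitted effect of over 50% in size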
Outline: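 Human lymphoblastoid LYMP2-018 cells, 2500/well, settled 5 hr at 37 C then exposed to compound 24 hr at 37 C; intracellular ATP measured by CellTiter-Glo luminescence. AC50 from Hill-equation concentration-response fits.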

[11] = Cell Viability - LYMP2-020 (AID 986);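 also: series mostly up to about 92 µM; plate controls were DMSO only for no effect and tetraoctylammonium bromide at 92 µM for full effect; nearly all actives have a fitted effect of over 55% in size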
Outline: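 Human lymphoblastoid LYMP2-020 cells (2500/well) preincubated 5 h at 37 C, then treated 24 h at 37 C. Viability measured as intracellular ATP by CellTiter-Glo luminescence after 30 min at room temperature; AC50 from Hill fits.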

[12] = Cell Viability - LYMP2-022 (AID 987)
Outline: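 LYMP2-022 lymphoblastoid cells (2500/well, complete medium) were treated with compounds for 24 hours at 37 C; intracellular ATP was then read by CellTiter-Glo luminescence after 30 min at room temperature. AC50 values were derived from Hill-equation fits.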

[13] = Cell Viability - LYMP2-024 (AID 988);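 also: plate controls were DMSO only for no effect and 92 µM tetraoctylammonium bromide for full effect; nearly all actives have a fitted effect of over 60% in size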
Outline: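 Human lymphoblastoid LYMP2-024 cells (2500/well) rested 5 hr, then treated with compound for 24 hr at 37 C in complete medium. Viability was measured as intracellular ATP by CellTiter-Glo luminescence. AC50 values came from Hill-equation fits.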

[14] = Cell Viability - LYMP1-002 - Assay at 40 hr (AID 994)
Outline: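 LYMP1-002 human lymphoblastoid cells (2500/well, complete medium) were treated with compounds for 40 hr at 37 C. Intracellular ATP was measured by CellTiter-Glo luminescence, and AC50 values came from Hill-equation fits of concentration-response data; tetraoctylammonium bromide was the positive control.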

[15] = qHTS Assay for Identification of Small Molecule Inducers of Hypoxia Response (AID 2120; active = well fitted curve in the direction sought with a large enough effect in the signal ratio, with a control signal flat, not every such curve was filed as active; the % refers to the signal ratio; also: 0% is about no effect)
Outline: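 HRE-bla ME-180 cells in Opti-MEM with 0.5% dialyzed FBS, pre-plated 4-5 h, then compound titration for 17 h at 37 degrees Celsius. CCF4 loaded 2.5 h at room temperature; 460/530 nm ratio gave %Activity and AC50 for induction.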

[16] = target: Bile acid receptor (Homo sapiens) (UniProt Q96RI1); assay: qHTS assay for small molecule antagonists of farnesoid X receptor signaling (AID 588526; calls by dose curve; also: % is scaled to controls: 0 for no effect and ±100 for the full control effect)
Chain of Bile acid receptor (Homo sapiens) (Q96RI1 whole entry, looked up): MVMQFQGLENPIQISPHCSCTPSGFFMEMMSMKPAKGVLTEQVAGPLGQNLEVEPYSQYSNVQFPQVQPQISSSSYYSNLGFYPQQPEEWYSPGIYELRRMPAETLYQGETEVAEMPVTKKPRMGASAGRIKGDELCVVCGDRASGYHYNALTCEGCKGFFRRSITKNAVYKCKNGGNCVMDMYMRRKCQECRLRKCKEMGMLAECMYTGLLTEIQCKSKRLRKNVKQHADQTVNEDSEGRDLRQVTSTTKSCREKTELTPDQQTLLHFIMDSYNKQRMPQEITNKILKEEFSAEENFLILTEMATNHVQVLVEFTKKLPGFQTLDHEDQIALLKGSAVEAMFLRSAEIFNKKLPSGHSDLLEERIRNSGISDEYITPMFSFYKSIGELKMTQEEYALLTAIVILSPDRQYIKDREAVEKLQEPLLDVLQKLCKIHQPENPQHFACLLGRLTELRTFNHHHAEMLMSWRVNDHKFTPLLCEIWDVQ
Outline: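 Concentration-response titrations were fitted to the Hill equation for half-maximal inhibition and maximal response, with data normalised to 50 uM chenodeoxycholic acid and DMSO control wells. Cells: FXR-UAS-bla HEK293T, dialyzed FBS.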

[17] = target: Glucocorticoid receptor (Homo sapiens) (UniProt P04150); assay: qHTS assay for small molecule agonists of glucocorticoid receptor signaling (AID 588532; active = well fitted curve in the direction sought with a large enough effect in the signal ratio, with a control signal flat; the % refers to the signal ratio;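 also: 100% = dexamethasone at 0.1 µM and 0% = DMSO only wells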); conditions: HeLa MMTV-bla, beta-lactamase ratio, agonist, 18 h; stronger effect = higher value; percent of dexamethasone control, DMSO zero
Chain of Glucocorticoid receptor (Homo sapiens) (P04150 whole entry, looked up): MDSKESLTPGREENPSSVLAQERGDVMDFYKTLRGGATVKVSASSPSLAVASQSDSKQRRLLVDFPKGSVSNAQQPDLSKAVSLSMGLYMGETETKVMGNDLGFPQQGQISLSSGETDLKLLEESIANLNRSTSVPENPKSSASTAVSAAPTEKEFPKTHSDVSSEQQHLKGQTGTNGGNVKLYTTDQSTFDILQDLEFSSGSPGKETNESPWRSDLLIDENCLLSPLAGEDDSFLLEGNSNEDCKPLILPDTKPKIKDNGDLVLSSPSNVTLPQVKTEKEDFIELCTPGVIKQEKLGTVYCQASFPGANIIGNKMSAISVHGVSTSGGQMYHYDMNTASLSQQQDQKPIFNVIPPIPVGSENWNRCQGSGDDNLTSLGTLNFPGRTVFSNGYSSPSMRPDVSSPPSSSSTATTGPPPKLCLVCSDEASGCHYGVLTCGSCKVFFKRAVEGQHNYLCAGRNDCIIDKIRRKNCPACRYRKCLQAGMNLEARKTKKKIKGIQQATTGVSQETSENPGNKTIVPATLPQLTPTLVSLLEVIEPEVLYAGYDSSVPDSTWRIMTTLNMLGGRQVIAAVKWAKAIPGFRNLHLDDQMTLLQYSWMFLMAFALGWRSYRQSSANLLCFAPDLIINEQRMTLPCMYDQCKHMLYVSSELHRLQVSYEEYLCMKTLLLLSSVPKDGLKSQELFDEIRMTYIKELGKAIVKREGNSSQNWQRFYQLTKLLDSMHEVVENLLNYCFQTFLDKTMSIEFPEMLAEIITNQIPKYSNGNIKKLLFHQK
Outline: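 Titration series, up to 92 uM, applied to GRE-bla HeLa cells for 18 h at 37 C. Detection by CCF4 FRET substrate after 2 h at RT.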

[18] = target: Glucocorticoid receptor (Homo sapiens) (UniProt P04150); assay: qHTS assay for small molecule antagonists of glucocorticoid receptor signaling (AID 588533; active = well fitted inhibition curve with a large enough effect in the signal ratio, with a control signal flat, not every such curve was filed as active; the % refers to the signal ratio;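 also: cells stimulated with 2 nM dexamethasone as agonist; % is scaled to controls: 0 for no effect and ±100 for the full control effect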)
Outline: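 Antagonist-mode qHTS: compound titrations added to GRE-bla HeLa cells, then dexamethasone 2 nM final; 18 h, 37 C. CCF4 FRET fluorescence normalized to dexamethasone and DMSO; IC50 from Hill fit.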

[19] = qHTS assay for small molecule antagonists of peroxisome proliferator-activated receptor delta signaling (AID 588535; active = well fitted inhibition curve with a large enough effect in the signal ratio, with a control signal flat, not every such curve was filed as active; the % refers to the signal ratio;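 as to max response: cells co-treated with a PPAR-delta agonist as stimulator during compound exposure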); conditions: HEK293T PPARd-UAS-bla, beta-lactamase FRET ratio, 18 h; 460 nm channel
Outline: (§1)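 Reporter: UAS-bla under PPAR-delta response element, HEK293T host. Medium: 2% charcoal/dextran FBS. Dosing: titration, 18 hrs, 37 C. Detection: CCF4, 2 hrs RT, 405 ex/460 and 530 em.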

[20] = target: Peroxisome proliferator-activated receptor delta (Homo sapiens) (UniProt Q03181); assay: as above
Chain of Peroxisome proliferator-activated receptor delta (Homo sapiens) (Q03181 whole entry, looked up): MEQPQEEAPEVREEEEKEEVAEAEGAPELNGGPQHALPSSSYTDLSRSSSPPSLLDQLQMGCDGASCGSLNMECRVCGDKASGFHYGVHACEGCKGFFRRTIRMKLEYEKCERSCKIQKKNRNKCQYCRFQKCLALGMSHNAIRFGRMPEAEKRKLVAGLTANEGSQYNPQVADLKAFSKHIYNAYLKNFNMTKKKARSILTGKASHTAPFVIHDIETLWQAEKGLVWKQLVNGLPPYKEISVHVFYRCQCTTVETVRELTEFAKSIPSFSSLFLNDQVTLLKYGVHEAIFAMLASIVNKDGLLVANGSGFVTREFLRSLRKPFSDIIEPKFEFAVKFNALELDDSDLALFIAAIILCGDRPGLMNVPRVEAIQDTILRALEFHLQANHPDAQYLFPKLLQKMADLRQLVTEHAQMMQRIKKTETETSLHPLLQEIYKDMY
Outline: as §1

[21] = target: Peroxisome proliferator-activated receptor gamma (Homo sapiens) (UniProt P37231); assay: qHTS assay for small molecule agonists of peroxisome proliferator-activated receptor gamma signaling (AID 588536; active = well fitted curve in the direction sought with a large enough effect in the signal ratio, with a control signal flat, not every such curve was filed as active; the % refers to the signal ratio;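 also: 0% = DMSO basal wells and 100% = rosiglitazone at 2 µM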)
Chain of Peroxisome proliferator-activated receptor gamma (Homo sapiens) (P37231 whole entry, looked up): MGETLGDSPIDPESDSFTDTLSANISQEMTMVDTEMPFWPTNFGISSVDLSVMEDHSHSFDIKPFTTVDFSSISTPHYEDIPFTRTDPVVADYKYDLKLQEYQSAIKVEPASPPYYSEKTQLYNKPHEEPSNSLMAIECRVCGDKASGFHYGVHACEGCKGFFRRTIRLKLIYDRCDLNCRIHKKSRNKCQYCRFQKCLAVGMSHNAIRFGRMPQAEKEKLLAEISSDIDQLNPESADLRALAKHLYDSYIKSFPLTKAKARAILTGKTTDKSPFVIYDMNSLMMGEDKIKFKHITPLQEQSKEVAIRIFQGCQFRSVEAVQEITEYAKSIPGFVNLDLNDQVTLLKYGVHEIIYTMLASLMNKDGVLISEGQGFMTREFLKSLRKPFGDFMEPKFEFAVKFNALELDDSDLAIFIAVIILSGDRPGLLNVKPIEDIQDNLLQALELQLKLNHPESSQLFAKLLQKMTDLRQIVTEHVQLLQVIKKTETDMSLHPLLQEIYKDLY
Outline: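 Ratiometric blue/green fluorescence (405 nm excitation; 460 and 530 nm emission) from CCF4-loaded HEK293 reporter cells serves as signal. Exposure to test compounds lasts 16 h at 37 C in medium containing 1% charcoal/dextran-treated serum.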

[22] = target: Peroxisome proliferator-activated receptor gamma (Homo sapiens) (UniProt P37231); assay: qHTS assay for small molecule antagonists of peroxisome proliferator-activated receptor gamma signaling (AID 588537; active = well fitted inhibition curve with a large enough effect in the signal ratio, with a control signal flat, not every such curve was filed as active; the % refers to the signal ratio;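 also: reporter cells co-stimulated with 50 nM rosiglitazone agonist during compound treatment; % of control where 0% means no effect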)
Outline: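 We seeded GeneBLAzer HEK293 reporter cells at 3000 per well, allowed 6-6.5 h attachment at 37 C, then co-treated with test compound titrations and 50 nM rosiglitazone overnight (16 h). Inhibition was quantified from 460/530 nm emission ratios.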

O=S(=O)(O)c1ccccc1
inactive: Potency [1] | Potency [2] | Potency [3] | Potency [4] | Potency [5] | Potency [6] | Potency [7] | Potency [8] | Potency [9] | Potency [10] | Potency [11] | Potency [12] | Potency [13] | Potency [14] | outcome [15] | outcome [16] | activation [17] -5.18% | Potency [18] | Potency [20] | outcome [21] | outcome [22]
1.28%: max response [19]

— PubChem BioAssay (NCATS)
